Whole data set: some 33,000 sequences, median “E-score (-0.5 to 0.5)” near -8e-05, cut for the highest 2% near 0.23. For the sample, the highest values were picked, then their nearest neighbours and some sequences at random.
What follows are sequences tested against T1, Nrg2 (UniProt P38082) (assay: PBM E-score (8-mer binding enrichment) (E-score (-0.5 to 0.5)); higher = stronger / more preferred TF binding). Details: protein concentration: 100 nM; construct: GST-full length.
T1 sequence: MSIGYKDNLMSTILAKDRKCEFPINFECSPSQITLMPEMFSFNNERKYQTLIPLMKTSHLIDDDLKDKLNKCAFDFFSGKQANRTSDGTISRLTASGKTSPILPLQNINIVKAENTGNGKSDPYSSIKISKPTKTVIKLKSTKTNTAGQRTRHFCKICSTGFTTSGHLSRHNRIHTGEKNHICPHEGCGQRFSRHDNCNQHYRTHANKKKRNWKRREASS
Method in brief: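 Universal all-10-mer Agilent arrays, fresh or stripped once, were converted to double-stranded form by primer extension. GST-tagged yeast transcription factors from PURExpress in vitro transcription/translation, full-length or DNA-binding domain only, were applied at about 100-200 nM and detected with fluorescent anti-GST. After masliner normalisation, the Universal PBM Analysis Suite scored each ungapped eight-base word together with its reverse complement by E-score.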
With ACCTGCAG the “PBM E-score” value was -0.0488.
ACGAACAA was tested, and the “PBM E-score” value was 0.124.
For AGCCGCGA, the “PBM E-score” value was -0.0535.
AACTGCAT was tested, and the “PBM E-score” value was 0.232.
For CCCGACAG, the “PBM E-score” value was -0.165.
For AGGGACAA, the “PBM E-score” value was 0.228.
For AGAGATTA, the “PBM E-score” value was 0.0613.
In the case of CTGCTTGA, the “PBM E-score” value is reported as -0.0823.
For ATCTGAGG, the “PBM E-score” value was 0.0579.
In the case of TGCTTGAA, the “PBM E-score” value is reported as 0.0462.
With CCGCGGGC the “PBM E-score” value was 0.0924.
For AAGGTAGG, the “PBM E-score” value was 0.00624.
In the case of GGGACGAA, the “PBM E-score” value is reported as 0.0439.
With ATAGTAAC the “PBM E-score” value was 0.074.
For ACCCGCGT, the “PBM E-score” value was -0.119.
In the case of AAAACCTA, the “PBM E-score” value is reported as 0.0556.
In the case of TACCCCCA, the “PBM E-score” value is reported as -0.159.
In the case of AGACCCTA, the “PBM E-score” value is reported as 0.148.
With CAGGGACG the “PBM E-score” value was 0.306.
AACGCGCG was tested, and the “PBM E-score” value was 0.319.
In the case of GCTCAGCA, the “PBM E-score” value is reported as -0.133.
In the case of CTTGCAAA, the “PBM E-score” value is reported as 0.232.
For ATCCCCAT, the “PBM E-score” value was 0.124.
With ATATCTTG the “PBM E-score” value was 0.0388.
With CCGCAGAA the “PBM E-score” value was 0.245.
GGTAACGA was tested, and the “PBM E-score” value was -0.00769.
With AGTTTCGA the “PBM E-score” value was 0.0135.
For CCGCGGGA, the “PBM E-score” value was 0.284.
In the case of GAGATACC, the “PBM E-score” value is reported as 0.127.
In the case of CGCAAGAA, the “PBM E-score” value is reported as 0.299.
In the case of CACGCGGG, the “PBM E-score” value is reported as -0.0425.
For ATCTGCGA, the “PBM E-score” value was 0.0624.
With CCCGCAAG the “PBM E-score” value was -0.15.
With AACCTCGA the “PBM E-score” value was 0.0566.
With ATTTGTTC the “PBM E-score” value was 0.272.
With CGCAGAAA the “PBM E-score” value was 0.0592.
CAGGGGTA was tested, and the “PBM E-score” value was 0.166.
With CACGGGGC the “PBM E-score” value was -0.0105.
AATGCAAT was tested, and the “PBM E-score” value was -0.287.
For CGTTCACC, the “PBM E-score” value was -0.11.
AACTTTGT was tested, and the “PBM E-score” value was 0.251.
In the case of AGTCGACA, the “PBM E-score” value is reported as 0.194.
AATATTAG was tested, and the “PBM E-score” value was 0.256.
For CTCGGAAA, the “PBM E-score” value was -0.0457.
CGTGTCCC was tested, and the “PBM E-score” value was -0.104.
GTTGGTCA was tested, and the “PBM E-score” value was 0.229.
With ATGAGTAA the “PBM E-score” value was 0.0697.
For CTCAGGGA, the “PBM E-score” value was 0.319.
ACAGGGCC was tested, and the “PBM E-score” value was 0.295.
With GTATAAAC the “PBM E-score” value was 0.156.
With AGCGTTAC the “PBM E-score” value was -0.146.
With AAGAAGCC the “PBM E-score” value was 0.162.
CAGTTTTC was tested, and the “PBM E-score” value was 0.17.
With GGTCTGAC the “PBM E-score” value was 0.0413.
TGGTTCAA was tested, and the “PBM E-score” value was 0.103.
In the case of CATTTGAA, the “PBM E-score” value is reported as 0.0105.
In the case of ACGTTGAC, the “PBM E-score” value is reported as -0.00444.
For AATATATT, the “PBM E-score” value was 0.341.
For GACATTGC, the “PBM E-score” value was -0.0455.
For AATGCAAA, the “PBM E-score” value was 0.244.
In the case of ATAACATA, the “PBM E-score” value is reported as 0.123.
AAGTCCGA was tested, and the “PBM E-score” value was -0.0535.
With GATTCGAA the “PBM E-score” value was 0.256.
In the case of ACATGGTA, the “PBM E-score” value is reported as -0.0687.
In the case of ATAAAAAG, the “PBM E-score” value is reported as 0.257.
In the case of CATAGCTC, the “PBM E-score” value is reported as -0.112.
In the case of ACCTCAAC, the “PBM E-score” value is reported as 0.0405.
GCCGTACC was tested, and the “PBM E-score” value was -0.0541.
For GAGCAAGA, the “PBM E-score” value was -0.00443.
In the case of GTAAGATA, the “PBM E-score” value is reported as 0.0912.
In the case of ACATCAAT, the “PBM E-score” value is reported as 0.079.
CAAGGGAG was tested, and the “PBM E-score” value was -0.0764.
In the case of CAGATATC, the “PBM E-score” value is reported as 0.133.
For CCTCTAGC, the “PBM E-score” value was -0.0815.
With GCAATACC the “PBM E-score” value was 0.176.
With TTACTAAA the “PBM E-score” value was 0.123.
In the case of AAAGCAAA, the “PBM E-score” value is reported as 0.102.
With ACAGTAGA the “PBM E-score” value was 0.138.
In the case of CCCCTGGC, the “PBM E-score” value is reported as 0.11.
In the case of TCAATTCA, the “PBM E-score” value is reported as 0.102.
AACTTATG was tested, and the “PBM E-score” value was -0.0218.
In the case of AAAGCAGT, the “PBM E-score” value is reported as 0.201.
For GACGCTAC, the “PBM E-score” value was -0.0645.
CCGGGAAC was tested, and the “PBM E-score” value was -0.00517.
With CGTCGAAA the “PBM E-score” value was 0.075.
With ACCCTGAC the “PBM E-score” value was 0.334.
GTGGGCTA was tested, and the “PBM E-score” value was -0.14.
AAATCACT was tested, and the “PBM E-score” value was 0.124.
ATAAATCA was tested, and the “PBM E-score” value was 0.0708.
In the case of CAAATGGA, the “PBM E-score” value is reported as -0.0362.
For GAGCTCGA, the “PBM E-score” value was 0.183.
With AGTACTAC the “PBM E-score” value was 0.118.
In the case of ACACAGGC, the “PBM E-score” value is reported as 0.0691.
ATAATCAG was tested, and the “PBM E-score” value was 0.0745.
With CTGTAACC the “PBM E-score” value was 0.108.
GATCTCCA was tested, and the “PBM E-score” value was 0.0533.
In the case of GCGAGTAA, the “PBM E-score” value is reported as 0.198.
In the case of GGCGCAGA, the “PBM E-score” value is reported as -0.0307.
In the case of CAATATAA, the “PBM E-score” value is reported as 0.212.
With GCGAATTA the “PBM E-score” value was 0.279.
With AAGACCGA the “PBM E-score” value was -0.018.
In the case of AGGGGCCC, the “PBM E-score” value is reported as 0.276.
With CTACTATC the “PBM E-score” value was 0.247.
In the case of ATTGCAAA, the “PBM E-score” value is reported as 0.127.
In the case of ACCTCGCG, the “PBM E-score” value is reported as 0.116.
With CCCACAAA the “PBM E-score” value was 0.247.
CATTAAAC was tested, and the “PBM E-score” value was 0.0682.
CGGGTCCC was tested, and the “PBM E-score” value was -0.125.
With ATAGTAGG the “PBM E-score” value was 0.0354.
ATATTTCC was tested, and the “PBM E-score” value was 0.206.
For CGAGGAAC, the “PBM E-score” value was 0.269.
With TCTCGCAA the “PBM E-score” value was -0.0499.
With CACCTATA the “PBM E-score” value was -0.032.
With ACATAAAC the “PBM E-score” value was 0.0128.
With CAGTATCA the “PBM E-score” value was -0.0774.
GTTAGGCA was tested, and the “PBM E-score” value was -0.146.
For AGTGACTA, the “PBM E-score” value was -0.133.
In the case of GGATACAA, the “PBM E-score” value is reported as 0.0295.
ATACTATC was tested, and the “PBM E-score” value was 0.013.
For CTTGCGCA, the “PBM E-score” value was 0.264.
For AGGAACGG, the “PBM E-score” value was 0.0417.
In the case of GCAATACA, the “PBM E-score” value is reported as 0.298.
In the case of AGCGGGTC, the “PBM E-score” value is reported as -0.21.
For ACCCTCCT, the “PBM E-score” value was -0.14.
AGTAGGTC was tested, and the “PBM E-score” value was -0.219.
CAGACCAA was tested, and the “PBM E-score” value was 0.0347.
In the case of CACCCTGG, the “PBM E-score” value is reported as 0.0652.
With AAGGGTAG the “PBM E-score” value was 0.0465.
In the case of ATTCGTCG, the “PBM E-score” value is reported as -0.00164.
In the case of AGTTAGGG, the “PBM E-score” value is reported as 0.0307.
With AGGCGCCG the “PBM E-score” value was -0.0298.
In the case of GCAGTGCA, the “PBM E-score” value is reported as -0.0476.
CTTAGTTA was tested, and the “PBM E-score” value was 0.0769.
